Assay [1] in a line: qHTS assay to identify small molecule antagonists of the androgen receptor (AR) signaling pathway using the MDA cell line in the presence of 0.5 nM R1881 - cell viability counter screen (AID 1259242). Further: nearly all actives have a fitted effect of over 45% in size. Further: potency means the concentration at half of the fitted maximal effect. The method, boiled down: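 Viability of MDA-kb2 cells was multiplexed with the luciferase AR readout; after 16 hr with compounds and R1881 at 0.5 nM final, CellTiter-Fluor fluorescence was recorded.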

Assay [2] concerns the target Androgen receptor (Homo sapiens) (UniProt P10275). Kind of assay: qHTS assay to identify small molecule antagonists of the androgen receptor (AR) signaling pathway using the MDA cell line in the presence of 0.5 nM R1881 (AID 1259243). Further: potency means the concentration at half of the fitted maximal effect; nearly all actives have a fitted effect of over 50% in size. The method, boiled down:
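Reporter cells cultured without CO2 receive test chemicals, then 0.5 nM R1881 final; after 16 hr at 37C, ONE-Glo is added and light output recorded.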
(In qHTS, concentration-response curves come from the screen itself.)

Assay [3] is described as follows: qHTS assay to identify small molecule HDAC inhibitors (AID 1259364). Further: potency means the concentration at half of the fitted maximal effect.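 Further: wild-type HCT-116 cells with endogenous class I/II HDAC activity; nearly all actives have a fitted effect of over 45% in size.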 The method, boiled down: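 Read-out: luminescence of HDAC-Glo I/II reagent, 30 min RT, reflecting class I/II deacetylase activity in whole HCT-116 cells pre-exposed 2 h to DMSO-dissolved compounds.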
Assay [4] is described as follows: qHTS assay to identify small molecule HDAC inhibitors - cell viability counter screen (AID 1259365). Further: series mostly up to about 92 µM; nearly all actives have a fitted effect of over 50% in size. Put shortly:
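Wild-type HCT-116 cells were seeded at 1,500 per well, incubated overnight at 37 C, then exposed to compounds in DMSO for 2hr. Viability was read by CellTiter-Glo luminescence after 30min at room temperature.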

Assay [5] can be described thus: qHTS assay to identify small molecule agonists of the sonic hedgehog signaling (Shh) pathway - cell viability counter screen (AID 1259366). Further: nearly all actives have a fitted effect of over 50% in size. Further: potency means the concentration at half of the fitted maximal effect. Put shortly:
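NIH/3T3-derived 3T3 Gli1-Luc cells (stable Gli1-responsive firefly luciferase reporter) were seeded, rested 4 hr at 37 C/5% CO2, then exposed to compounds in DMSO for 24 hr; viability was read by CellTiter-Fluor fluorescence in the same wells.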

A short description of assay [6]: qHTS assay to identify small molecule antagonists of the sonic hedgehog signaling (Shh) pathway - cell viability counter screen (AID 1259367). Further: nearly all actives have a fitted effect of over 55% in size. Further: potency means the concentration at half of the fitted maximal effect. The method, boiled down: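 Seed 3T3 Gli1-Luc cells at 2,000 per well; incubate 4 hr; add compound in DMSO, then conditioned medium; incubate at 37C with 5% CO2; add CellTiter-Fluor after 23 hr; read fluorescence 1 hr later.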

Assay [7] can be described thus: qHTS assay to identify small molecule agonists of the sonic hedgehog signaling (Shh) pathway (AID 1259368; calls by dose curve; further: series mostly up to about 92 µM; nearly all actives have a fitted effect of over 15% in size). The method, boiled down: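 A Gli1 transcriptional response element controlled firefly luciferase in 3T3Gli1-Luc cells. Compounds and a positive control were added 4 hr after plating, and cells were incubated a further 24 hr at 37 C before luminescence detection.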

Assay [8] in a line: qHTS assay to identify small molecule antagonists of the sonic hedgehog signaling (Shh) pathway (AID 1259369; calls by dose curve; further: nearly all actives have a fitted effect of over 45% in size; further: potency means the concentration at half of the fitted maximal effect). The method, boiled down: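 For antagonist detection, the reporter line received test compounds together with conditioned medium, incubated 24hr at 37 C, 5% CO2, then luminescence was recorded following 30min room-temperature luciferase reagent incubation.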
Assay [9] in a line: qHTS assay to identify small molecule agonists of the estrogen receptor beta (ER-beta) signaling pathway - cell viability counter screen (AID 1259380). Further: nearly all actives have a fitted effect of over 30% in size. Further: potency means the concentration at half of the fitted maximal effect. Put shortly:
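CellTiter-Glo read, 30 min RT, same wells as bla assay; cells ER-beta-UAS-bla HEK293T; 16 hr compound, 37C; medium 2% charcoal-stripped FBS.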

The target in assay [10] is Androgen receptor (Homo sapiens) (UniProt P10275). The experiment in a line: qHTS assay to identify small molecule agonists of the androgen receptor (AR) signaling pathway in the presence of an antagonist (AID 1259381; calls by dose curve; further: nearly all actives have a fitted effect of over 15% in size). The method, boiled down: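 Test compounds at 15 concentrations were incubated for 16hr with MDA-kb2 reporter cells in presence of 3.0uM nilutamide (final). Signal: ONE-Glo luciferase luminescence.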
Androgen receptor (Homo sapiens), sequence (P10275 whole entry, looked up): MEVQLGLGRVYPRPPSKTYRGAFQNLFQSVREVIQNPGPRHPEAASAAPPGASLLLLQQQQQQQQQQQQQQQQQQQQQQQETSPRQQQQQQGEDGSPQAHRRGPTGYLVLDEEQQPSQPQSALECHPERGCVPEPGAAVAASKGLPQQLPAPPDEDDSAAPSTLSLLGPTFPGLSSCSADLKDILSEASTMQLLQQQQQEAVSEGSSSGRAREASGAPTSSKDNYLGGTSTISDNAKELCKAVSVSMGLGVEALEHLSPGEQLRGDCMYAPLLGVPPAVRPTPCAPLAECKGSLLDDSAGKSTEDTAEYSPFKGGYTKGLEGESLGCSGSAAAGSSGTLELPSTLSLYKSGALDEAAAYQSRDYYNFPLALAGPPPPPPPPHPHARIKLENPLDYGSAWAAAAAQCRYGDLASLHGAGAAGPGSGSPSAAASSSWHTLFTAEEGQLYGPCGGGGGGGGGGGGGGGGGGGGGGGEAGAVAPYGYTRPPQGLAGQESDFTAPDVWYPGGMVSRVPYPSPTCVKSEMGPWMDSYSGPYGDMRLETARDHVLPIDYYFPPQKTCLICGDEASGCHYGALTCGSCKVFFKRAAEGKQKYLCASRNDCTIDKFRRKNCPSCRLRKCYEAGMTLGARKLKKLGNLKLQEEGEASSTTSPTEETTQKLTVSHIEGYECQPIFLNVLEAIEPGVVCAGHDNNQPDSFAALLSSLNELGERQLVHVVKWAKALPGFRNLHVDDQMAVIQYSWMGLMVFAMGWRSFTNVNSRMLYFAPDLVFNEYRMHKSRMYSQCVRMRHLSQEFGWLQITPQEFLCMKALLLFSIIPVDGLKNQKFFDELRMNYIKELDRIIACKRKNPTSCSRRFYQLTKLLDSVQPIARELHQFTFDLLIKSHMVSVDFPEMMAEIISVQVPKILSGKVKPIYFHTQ

Assay [11] in a line: qHTS assay to identify small molecule antagonists of the estrogen receptor beta (ER-beta) signaling pathway - cell viability counter screen (AID 1259382). Further: nearly all actives have a fitted effect of over 55% in size. Further: potency means the concentration at half of the fitted maximal effect. The method, boiled down: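 In this multiplexed counter screen, cells were seeded at 2,000 per well in medium with 2% charcoal-stripped FBS and incubated 6 hr before compound and 1nM final E2 were added. Sixteen hours later, ATP-based luminescence reported viability.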

Assay [12] in a line: qHTS assay to identify small molecule agonists or antagonists of the thyroid stimulating hormone receptor (TSHR) signaling pathway - wild type cell line counter screen (AID 1259384; calls by dose curve). Put shortly:
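Wild-type Hek293 cells, 800/well, 18 h at 37C, then compound with Ro20-1724 for 30 min RT. cAMP by HTRF (cAMP-d2/anti-cAMP cryptate), 1 h RT, fluorescence read. 15 concentrations, triplicates.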

Assay [13] in a line: qHTS assay to identify small molecule phospholipidosis (PLD) inducers (AID 1259344; active means well fitted curve in the direction sought with a large enough effect; an effect the other way counts as inactive or inconclusive). The method, boiled down: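 Quantitative HTS in HepG2: compound plus LipidTOX Red dye for 24 h, paraformaldehyde fixation with Hoechst 33342, widefield high-content imaging; amiodarone as positive and DMSO as negative control.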
The target in assay [14] is Estrogen receptor (Homo sapiens) (UniProt P03372). The experiment in a line: qHTS assay to identify small molecule agonists of the estrogen receptor alpha (ER-alpha) signaling pathway in the presence of an antagonist (AID 1259383; calls by dose curve; further: top concentration of the series differs between compounds; nearly all actives have a fitted effect of over 15% in size). Put shortly:
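Stably transfected VM7Luc4E2 reporter cells, kept 5 days in charcoal-stripped serum, received ICI-182,780 at 10.0nM final before compound addition. Following 22hr incubation at 37C and 5% CO2, luciferase signal was read by luminescence.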

Assay [15] addresses Thyrotropin receptor (Homo sapiens) (UniProt P16473). Kind of assay: qHTS assay to identify small molecule antagonists of the thyroid stimulating hormone receptor (TSHR) signaling pathway (AID 1259385; calls by dose curve; further: nearly all actives have a fitted effect of over 20% in size). The method, boiled down: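 TSHR-HEK293 cells (800/well) plated 18 h, then compounds with Ro20-1724 and TSH at 1.5 ng/mL final, 30 min at room temperature. cAMP quantified by HTRF (cAMP-d2/anti-cAMP-cryptate, 1 h); 15 concentrations in triplicate.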

The target of assay [16] is Estrogen receptor (Homo sapiens) (UniProt P03372). Kind of assay: qHTS assay to identify small molecule antagonists of the estrogen receptor alpha (ER-alpha) signaling pathway using the BG1 cell line in the presence of 0.1 nM 17-beta-estradiol (AID 1259244). Further: nearly all actives have a fitted effect of over 50% in size. Further: potency means the concentration at half of the fitted maximal effect. Put shortly:
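Estradiol at 0.1 nM (final) stimulates the endogenous ER-alpha of VM7Luc4E2 cells carrying an ERE-driven luciferase; compounds are co-incubated 22 h at 37C and luciferase output quantified by luminescence.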

Assay [17] in a line: qHTS assay to identify small molecule agonists of the androgen receptor (AR) signaling pathway in the presence of an antagonist - cell viability counter screen (AID 1259379). Further: potency means the concentration at half of the fitted maximal effect; nearly all actives have a fitted effect of over 25% in size. The method, boiled down: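 Seed MDA-kb2 at 3,000 cells/well; incubate 5 hr, 37C, 0% CO2. Add nilutamide to 3.0uM final, then pin compounds at 15 concentrations. Incubate 16 hr. Add CellTiter-Fluor at 15 hr, read fluorescence after 1 hr.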

Drawing on PubChem BioAssay (Tox21), this text covers Potency and outcome for six compounds.

Each structure is given as a SMILES string. Inconclusive results are not listed. Activity calls are given as the source filed them. Unless noted, the call rests on the fitted dose curve; in most records, active means well fitted curve in the direction sought with a large enough effect in the repeat runs; inconclusive means weak or mixed curves; inactive means no such curve, though single readings can be large; an effect the other way counts as inactive or inconclusive.

Estrogen receptor (Homo sapiens), sequence (P03372 whole entry, looked up): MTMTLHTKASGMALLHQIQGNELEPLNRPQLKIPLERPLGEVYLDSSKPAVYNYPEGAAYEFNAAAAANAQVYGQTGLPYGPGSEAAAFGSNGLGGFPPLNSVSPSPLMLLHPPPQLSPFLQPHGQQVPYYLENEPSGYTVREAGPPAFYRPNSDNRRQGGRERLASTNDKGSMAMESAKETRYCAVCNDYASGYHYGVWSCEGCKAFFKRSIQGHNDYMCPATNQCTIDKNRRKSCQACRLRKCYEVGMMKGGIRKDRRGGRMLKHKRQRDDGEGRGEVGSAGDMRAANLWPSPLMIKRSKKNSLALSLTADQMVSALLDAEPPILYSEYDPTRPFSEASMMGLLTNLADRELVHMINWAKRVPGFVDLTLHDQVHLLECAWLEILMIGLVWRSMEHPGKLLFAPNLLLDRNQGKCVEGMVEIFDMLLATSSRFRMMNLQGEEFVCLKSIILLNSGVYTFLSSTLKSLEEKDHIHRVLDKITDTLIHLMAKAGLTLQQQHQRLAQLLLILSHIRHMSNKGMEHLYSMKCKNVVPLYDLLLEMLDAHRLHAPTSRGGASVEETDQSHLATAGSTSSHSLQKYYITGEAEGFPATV
Thyrotropin receptor (Homo sapiens), sequence (P16473 whole entry, looked up): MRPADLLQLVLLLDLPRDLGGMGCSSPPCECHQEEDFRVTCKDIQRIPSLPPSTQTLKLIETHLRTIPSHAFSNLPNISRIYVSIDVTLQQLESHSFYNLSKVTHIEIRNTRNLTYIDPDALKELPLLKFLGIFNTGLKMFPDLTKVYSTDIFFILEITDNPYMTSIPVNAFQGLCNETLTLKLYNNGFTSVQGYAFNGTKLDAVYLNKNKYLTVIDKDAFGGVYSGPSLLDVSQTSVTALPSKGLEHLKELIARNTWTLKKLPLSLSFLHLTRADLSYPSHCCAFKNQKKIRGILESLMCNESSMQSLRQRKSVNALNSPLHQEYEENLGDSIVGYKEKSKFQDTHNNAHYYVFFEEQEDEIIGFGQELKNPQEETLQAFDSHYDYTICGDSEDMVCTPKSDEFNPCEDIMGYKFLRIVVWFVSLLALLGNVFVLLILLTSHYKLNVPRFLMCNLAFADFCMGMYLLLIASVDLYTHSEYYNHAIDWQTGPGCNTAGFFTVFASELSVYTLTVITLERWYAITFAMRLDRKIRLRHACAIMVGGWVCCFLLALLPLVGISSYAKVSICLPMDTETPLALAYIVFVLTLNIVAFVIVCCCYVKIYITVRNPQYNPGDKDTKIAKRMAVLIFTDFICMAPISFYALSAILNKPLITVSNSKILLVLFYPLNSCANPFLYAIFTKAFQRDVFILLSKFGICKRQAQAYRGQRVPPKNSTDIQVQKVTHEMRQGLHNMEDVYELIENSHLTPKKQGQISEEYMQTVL

With `CCCCCCCCCOC(=O)c1ccc(O)cc1`, the Potency entry in [1], in assay [3], in [4], in assay [6], in [7] and in [8] was “inactive” each time. Further, the Potency entry in assay [10] is “inactive”. Also, the Potency is 42.7 µM (active) in assay [2], 60.3 µM (active) in assay [5], 53.7 µM (active) in [9] and 53.7 µM (active) in assay [11]. In addition, the compound was called inactive in assay [12].
`CC[C@@]1(O)C(=O)OCc2c1cc1n(c2=O)Cc2cc3c(CN(C)C)c(O)ccc3nc2-1`: the Potency result in assay [13], in assay [3], in assay [4], in assay [7], in assay [9] and in [11] was “inactive” throughout. Also, the Potency entry in [14] and in [15] was “inactive” in each case. Further, in assay [8], the Potency is 1.33 µM (active). The call in [12] was inactive.
Regarding `O=C(O)c1cc(O)c2c(c1)C(=O)c1cccc(O)c1C2=O`, the Potency entry in [16], in assay [4], in assay [5], in assay [7], in assay [9] and in assay [11] was “inactive” each time. Further, the Potency result in [14] is “inactive”. In assay [3], the Potency is 14.1 µM (active). Besides, the call in assay [12] was inactive.
On to `CC1=C(/C=C/C(C)=C/C=C/C(C)=C/C=O)C(C)(C)CCC1`, for which the Potency entry in assay [3] and in [7] was “inactive” throughout. The Potency is 30.5 µM (active) in assay [5]; 60.8 µM (active) in assay [6]; 15.3 µM (active) in assay [8]; 60.8 µM (active) in assay [17]; 24.2 µM (active) in assay [9]; 30.5 µM (active) in assay [11]. Also, the compound was classed as inactive in [12].
Consider `CS(=O)(=O)CCNCc1ccc(-c2ccc3ncnc(Nc4ccc(OCc5cccc(F)c5)c(Cl)c4)c3c2)o1`, for which the Potency in assay [2] is 13.3 µM (active); in assay [16] it was 29.8 µM (active); in assay [17] it was 15 µM (active); in assay [9], 13.3 µM (active); in assay [11], 13.3 µM (active). For the same compound, the Potency result in assay [13], in [3], in assay [4], in assay [5], in assay [6] and in [7] was “inactive” throughout. The Potency entry in assay [10] and in assay [14] was “inactive” in each case. Besides, in assay [12], the compound was called inactive.
Take `CCCCCCCCNC(C)C(O)c1ccc(SC(C)C)cc1` (stereo not drawn): the Potency is 23.7 µM (active) in assay [1]; 23.7 µM (active) in assay [2]; 29.8 µM (active) in [16]; 16.8 µM (active) in assay [5]; 18.8 µM (active) in assay [8]; 23.7 µM (active) in [17]. The Potency was 11.9 µM (active) in assay [9] and 13.3 µM (active) in assay [11]. For the same compound, the Potency result in assay [13], in assay [3], in [7], in assay [10] and in assay [14] was “inactive” each time. For the same compound, the call in assay [12] was inactive.
